Screening data (PubChem BioAssay)
PME-1 primary: blocks human protein phosphatase methylesterase 1. Q9Y570. recombinant PME-1, FP-Rh probe fluorescence polarization. inhibition, % at 5.9 µM. actives 0.53% (n = 320,000). AID 2130;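 active means inhibition above the campaign mean of all compounds plus 3 SD, cut at about 26% in these data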;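 further: competitive labeling of PME-1 active site by serine hydrolase directed probe; inhibitors block probe labeling so polarization falls and inhibition rises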
PREPL inhibitor: inhibitors of human prolyl oligopeptidase-like enzyme PREPL | Q4J6C6 | recombinant PREPL, fluorescence polarization activity-based probe | inhibition, % at 5.96 µM | actives 0.68% (n = 320,000) | AID 2751
GSTO1 counter: counter-screen for RBBP9 inhibitors: inhibitors of human GSTO1; recombinant GSTO1, activity-based probe fluorescence polarization; inhibition, % at 5.96 µM; actives 1.1% (n = 300,000); AID 1974;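 active means inhibition above the campaign mean inhibition plus 3 SD, cut at about 35% in these data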
LYPLA2 inh: blocks human lysophospholipase 2, a PME1 counter-screen; actives 0.38% (n = 320,000); AID 2177; O95372; recombinant LYPLA2, FP-Rh probe fluorescence polarization; inhibition, % at 5.9 µM;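 active means inhibition above the screen-wide mean plus 3 SD, limit set per campaign, cut at about 26% in these data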
LYPLA1 inh: counter-screen for PME1 inhibitors: inhibitors of human LYPLA1. recombinant LYPLA1, FP-Rh probe fluorescence polarization. AID 2174. inhibition, % at 5.9 µM. O75608. actives 0.16% (n = 320,000);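 active means inhibition above the mean of all tested compounds plus 3 SD, set per campaign, cut at about 14% in these data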;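 further: inhibitors block serine hydrolase probe labeling of LYPLA1 so polarization falls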
Fam108B counter: Fam108B inhibition, counter-screen for RBBP9 inhibitors; recombinant Fam108B, FP-Rh probe fluorescence polarization; inhibition, % at 9.51 µM; actives 0.33% (n = 300,000); AID 1947;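 active means inhibition above the screen mean inhibition plus 3 SD, computed separately per campaign, cut at about 18% in these data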;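 further: inhibitors lower polarization as less probe binds the enzyme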
PREPL inh cf: human PREPL inhibition, confirmation | recombinant PREPL, fluorescence polarization activity probe | actives 67% (n = 2,000) | inhibition, % at 5.96 µM | shares compounds with PREPL inhibitor
A number is an active result; . = inactive; / = not tested or not shown. In the library only some 2% were active in any assay of this set; here they are far more common. Unless noted, no stated cut-off is given here; in the data, active means inhibition above about 43%; inactive means the rest.

SMILES | PME-1 primary | PREPL inhibitor | GSTO1 counter | LYPLA2 inh | LYPLA1 inh | Fam108B counter | PREPL inh cf
O=C(c1cccnc1)N1CCN(Cc2ccc3ccccc3c2)CC1 | . | 45.2 | . | . | . | . | .
COc1ccc(-n2nc(C(=O)NCC(=O)N3CCOCC3)c3ccccc3c2=O)cc1OC | . | . | . | . | . | . | /
c1ccc(C(c2nnnn2Cc2ccco2)N2CCN(c3nc4ccccc4s3)CC2)cc1 (centres undefined) | . | 44 | . | . | . | . | .
CN(C)CCCNc1cc(C(C)(C)C)nc2c(-c3ccc(Cl)cc3)cnn12 | . | 52 | . | . | . | . | 49
CN(C)c1ccc(/C=C/C(=O)c2ccc3c(c2)OCO3)cc1 | . | 52.2 | / | . | . | / | .
COc1ccc(NC(=O)CSc2nccn2Cc2ccc(F)cc2)cc1 | . | . | . | . | . | . | /
O=C(CSCc1ccc(Cl)cc1)NCc1ccccn1 | . | . | . | . | . | . | /
C/C(=N/NC(=O)CNC(=O)C(c1ccccc1)c1ccccc1)c1ccco1 | . | . | . | . | . | . | /
O=C(C1=C[C@H](c2ccc(Br)cc2)C[C@H](OCc2ccc(CO)cc2)O1)N1CCOCC1 | . | 43 | . | . | . | . | .
Cc1cccc(NS(=O)(=O)c2c(C)nc3scc(C)n3c2=O)c1 | . | . | . | . | . | . | /
COc1ccc(NCC(=O)N/N=C/C=C\c2ccccc2)cc1 | . | 67 | . | . | . | . | 46
O=C(Cn1cc[n+](CC(=O)c2ccc(Cl)cc2Cl)c1)c1ccc(Cl)cc1Cl | . | 46 | . | . | . | . | .
COc1cc(C(=O)NC(=S)Nc2ccc(N3CCCC3)cc2)cc(OC)c1OC | . | 69 | . | . | . | . | 46
CCOc1ccc(-n2c(O)c(/C=N/NC(=O)C3COc4ccccc4O3)c3ccccc3c2=O)cc1 (centres undefined) | . | . | . | . | . | . | /
C=CCn1c(SCC(=O)N(C)CC(=O)Nc2ccc(C)cc2)nnc1-c1ccncc1 | / | . | / | / | / | / | /
O=C1OC[C@@H]2CCCN2C(=O)[C@H](CC(=O)N(CCO)Cc2ccccc2)C/C=C\C[C@H]1Cc1ccc(F)cc1 | / | 51 | / | / | / | / | .
O=C(C[n+]1cc(-c2ccccc2)n2c1CCCCC2)c1ccc(Br)cc1 | . | 54.1 | . | . | . | . | .
Cc1ccc(N(CC(=O)NCC2CCCO2)C(=O)CCC(=O)Nc2nccs2)cc1 (centres undefined) | . | 43 | . | . | . | . | .
CC(=O)N1CCN(c2ccc(NCc3ccc(Br)o3)cc2)CC1 | . | 44 | / | . | . | / | 45
Cc1ccc(C2=CC(c3ccc(N(C)C)cc3)n3nnnc3N2)cc1 (centres undefined) | . | 58.7 | . | . | . | . | 54.2
Cc1ccc(CNc2ccc3c(c2)ncn3C(C)(C)C)cc1 | . | 49 | . | . | . | . | 46
CN1C(=O)N(CC(=O)Nc2sccc2C(N)=O)C(=O)C12CCCCC2 | . | . | / | . | . | / | /
O=C(C1=C[C@@H](c2ccc(Br)cc2)C[C@@H](OCc2ccc(CO)cc2)O1)N1CCOCC1 | . | 44 | . | . | . | . | 51
O=c1c(O)c(-c2ccccc2)oc2cc(O)cc(O)c12 | / | . | / | / | / | / | /
CC(=O)N1CCN(c2ccc(NCc3ccc(-c4ccc(Br)cc4)o3)cc2)CC1 | / | 71 | / | / | / | / | 66
SMILES | PME-1 primary | PREPL inhibitor | GSTO1 counter | LYPLA2 inh | LYPLA1 inh | Fam108B counter | PREPL inh cf
COc1cc(/C=C(\C#N)C(=O)c2ccc(O)c(O)c2)cc(I)c1O | . | 56 | 45 | . | . | . | .
COc1ccc(N2CCN(C(=O)CN3C(=O)NC(C)(c4ccc5ccccc5c4)C3=O)CC2)cc1 (centres undefined) | . | 57 | / | . | . | / | 53
O=C(COc1cccc(Cl)c1)Nc1ccc(N2CCOCC2)cc1 | . | 46.0 | . | . | . | . | 46.7
Cc1ccc(-c2nc(SC(C)C(=O)N3CCOCC3)n[nH]2)cc1 (centres undefined) | . | . | . | . | . | . | /
CC(Oc1cccc(Cl)c1)C(=O)N(C)CC(=O)Nc1ccc(N2CCOCC2)cc1 (centres undefined) | . | . | . | . | . | . | /
Cc1c(C(=O)NC2CCOC2)oc2c(F)cccc12 (centres undefined) | . | . | . | . | . | . | /
